Only some compounds are listed: those with a hit (about 6.8% of all), similar ones and a draw of the others.
C diff growth – inhibitors of Clostridium difficile growth | AID 1259249 | 86,000 compounds, 0.25% hits | Clostridium difficile clinical isolate growth, OD600, 24 h; hits give low values | growth activity, negative = inhibition, % at 16 µg/mL (by protocol);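 active means mean growth activity at or below -80% and every replicate also at or below -80%; inconclusive means mean at or below -80% but some replicate above -80%; inactive means mean growth activity above -80%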;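 further: 0% = DMSO wells and -100% = levofloxacin 16 µg/mL wells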
T cruzi growth – blocks T. cruzi growth in NIH3T3 culture; 77,000 compounds, 5.9% hits; T. cruzi beta-gal in NIH3T3, GalScreen luminescence, 90 h; inhibition, % at 8.34 µM;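 active means mean inhibition above about 93%, with at least 55% of replicates each passing it, limit read from the data, passing the limit was not always enough; inconclusive means only one of those two conditions holds; inactive means neither condition holds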
Pf Dd2 inh – inhibitors of Plasmodium falciparum Dd2 growth | 94,000 compounds, 2.3% hits | P. falciparum Dd2 growth, SYBR Green, 72 h; hits give low values | AID 1159554 | activity change, % at 10 µM; in the data active means activity change below about -80%; inconclusive means no clear call, values can overlap the other calls
* = called active by the depositor; ? = inconclusive; · = not tested or not shown.

SMILES	C diff growth	T cruzi growth	Pf Dd2 inh
COc1ccc2c3c(n(C)c2c1)[C@H](CO)N(C(=O)Nc1ccc(F)cc1)CC31CCN(S(=O)(=O)c2cccs2)CC1	-1	·	-86*
O=C(c1cccc(F)c1)N1CC[C@@H]2[C@@H](CO)Nc3ccc(-c4cccc(F)c4)cc3[C@@H]21	79	16	-20
CC(=O)N(C)C[C@@H]1Oc2ncc(C#Cc3ccccn3)cc2C(=O)N([C@H](C)CO)C[C@H]1C	-2	46	-19
CCCN1[C@H](C(=O)OC)[C@@H](CO)[C@@H]2Cn3c(ccc(-c4cncnc4)c3=O)[C@@H]21	-10	54	·
CO[C@@H]1CN(C)C(=O)c2ccc(NC(=O)c3cccc(F)c3)cc2OC[C@@H](C)N(C(C)=O)C[C@@H]1C	1	-4	-35
C[C@H](CO)N1C[C@H](C)[C@@H](CN(C)C(=O)CN(C)C)Oc2ncc(C#CC(C)(C)O)cc2C1=O	1	-19	7
O=C(C[C@@H]1C[C@H]2c3cc(NC(=O)C4CCC4)ccc3O[C@H]2[C@H](CO)O1)NC1CCCCC1	·	-14	22
C[C@H]1CN([C@@H](C)CO)C(=O)c2ccccc2-c2ccccc2CO[C@H]1CN(C)S(=O)(=O)c1ccc(Cl)cc1	-5	51	-83*
Cc1ccc(S(=O)(=O)N(C)C[C@H]2OCCCC[C@@H](C)Oc3ccc(NC(=O)Nc4ccc(C(F)(F)F)cc4)cc3C(=O)N([C@H](C)CO)C[C@@H]2C)cc1	4	·	-73
CCCN(C)C[C@H]1OCCCC[C@@H](C)Oc2ccc(NS(=O)(=O)c3ccc(C)cc3)cc2C(=O)N([C@H](C)CO)C[C@H]1C	20	75	-89*
C[C@@H]1CN([C@@H](C)CO)C(=O)c2cc(NC(=O)C3CCCCC3)ccc2O[C@@H](C)CCCCO[C@H]1CN(C)S(=O)(=O)c1ccc(Cl)cc1	-4	87	-83*
CNC[C@H]1OCCCC[C@@H](C)Oc2ccc(NC(=O)Nc3ccc(F)cc3)cc2C(=O)N([C@H](C)CO)C[C@H]1C	1	64	-2
C[C@H]1CN([C@@H](C)CO)C(=O)c2cc(C#Cc3ccccc3F)cnc2O[C@@H]1CN(C)C(=O)C1CCCCC1	0	·	-85*
C[C@H](CO)N1C[C@H](C)[C@@H](CN(C)S(=O)(=O)c2ccccc2)OCCCC[C@H](C)Oc2ccc(NC(=O)Nc3ccc(C(F)(F)F)cc3)cc2C1=O	-7	87	-43
C[C@H]1CN([C@@H](C)CO)C(=O)c2cccc(NC(=O)NC3CCCCC3)c2O[C@H]1CN(C)S(=O)(=O)c1ccc(Cl)cc1	15	·	-24
C[C@H](CO)N1C[C@H](C)[C@@H](CN(C)Cc2ccc(Oc3ccccc3)cc2)OCc2ccccc2-c2c(n(C)c3ccccc23)C1=O	46	·	-91*
COc1ccc(S(=O)(=O)Nc2ccc3c(c2)C(=O)N([C@H](C)CO)C[C@H](C)[C@H](CN(C)Cc2ccc(-c4ccccc4)cc2)O3)cc1	31	67	12
C[C@@H]1CN([C@@H](C)CO)C(=O)c2cc(NC(=O)Nc3ccc(C(F)(F)F)cc3)ccc2O[C@@H](C)CCCCO[C@H]1CN(C)CC1CCCCC1	-107*	88	-60
CN(C)CC(=O)N1CC2(C1)[C@@H](c1ccccc1)[C@@H](CO)N2Cc1cc(F)ccc1F	7	·	5
c1cc(-c2ccc(C3[C@H]4CNC[C@@H]3N4Cc3nccs3)cc2)ccn1 (stereo partly specified)	3	·	-5
COc1ccc(C#Cc2ccc3c(c2)O[C@H](CN(C)C(=O)Nc2cccc(OC)c2)[C@@H](C)CN([C@H](C)CO)S3(=O)=O)cc1	·	68	-81*
C[C@@H]1CN([C@H](C)CO)C(=O)CCCn2nncc2CO[C@@H]1CN(C)CC1CC1	·	-37	10
C[C@@H]1CN([C@H](C)CO)S(=O)(=O)c2ccc(/C=C/c3ccccc3)cc2O[C@@H]1CN(C)C(=O)C1CC1	14	24	-20
COCC(=O)N1CC[C@@H]2[C@H]1c1cc(-c3ccc(OC)cc3)ccc1N(C)[C@H]2CO	-6	32	20
CCCNC(=O)N1[C@H](CNC(=O)c2ccccc2)[C@H](c2ccccc2)[C@@H]1CO	6	75	-39
C[C@@H]1CCCCO[C@@H](CN(C)C(=O)Nc2ccc(C(F)(F)F)cc2)[C@@H](C)CN([C@H](C)CO)C(=O)c2cc(NC(=O)NC3CCCCC3)ccc2O1	-3	·	-64
C/C=C/c1ccc2c(c1)O[C@@H](CN(C)C(=O)Nc1ccccc1)[C@H](C)CN([C@H](C)CO)S2(=O)=O	-10	9	-2

Assay outcomes deposited in PubChem BioAssay by Broad Institute.
